About 79,000 compounds went through this panel and 15% of them were active in at least one assay; those are over-represented in the sample as a whole. Active and inactive are the calls of the source. No stated cut-off is given here; in the data, active means growth inhibition above about 70%; inactive means the rest.
Experiment: NCI Yeast Anticancer Drug Screen. Data for the cln2 rad14 strain (AID 165);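 further: 0% = growth equal to vehicle treated cultures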
Conditions: S. cerevisiae cln2 rad14 strain, at 50.0 µM (retest, dose inferred, filed as 5.0), active compounds read high
Summary of the method: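 Strain: cln2 rad14 yeast, altered in cell cycle control and DNA damage repair. Read-out: growth inhibition vs vehicle.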

Structure (SMILES) | growth inhibition
CC(=O)NNc1nc(C)c(C(=O)NNC(=O)C(=O)Nc2c(C)cccc2C(C)C)s1 | 49% (inactive)
COc1cc(C2CC(=O)c3ccccc3O2)ccc1O (centres undefined) | 97% (active)
CCC1CCC2C3CC=C4CC(OC(C)=O)C(N)CC4(C)C3CCC12C (centres undefined) | 95% (active)
COc1ccccc1C1c2cc3c(cc2OC(N2CCOCC2)C1C)OCO3 (centres undefined) | 56% (inactive)
O=C1C=C/C(=C(/c2ccc(O)c(O)c2)c2ccccc2S(=O)(=O)O)C=C1O | -2% (inactive)
N#CSC#Cc1ccc(C#CSC#N)cc1 | 97% (active)
Cc1c2ccccc2c(CCl)c2ccc3ccccc3c12 | 99% (active)
Oc1ccc(C(=C(Br)c2ccccc2)c2ccc(O)cc2)cc1 | 99% (active)
Clc1ccc(/C=N/Nc2c3ccccc3nc3ccccc23)c(Cl)c1 | 64% (inactive)
CCCC#CCCOC(=O)c1cc([N+](=O)[O-])cc([N+](=O)[O-])c1 | 76% (active)
CCOc1ccc2c(c1)n([O-])c1ccccc1[n+]2=O | 98% (active)
COc1ccc(/C(Cl)=C(\c2ccc(OCCN(C)C)cc2)c2ccc(OC(=O)C(C)(C)C)cc2)cc1 | 10% (inactive)
CCCCCCCCCCCCCCCCSC(=NC)NC | 99% (active)
N#Cc1ccc(Oc2nc3ccccc3nc2-c2ccccc2)cc1 | 23% (inactive)
Cc1ccc2c(c1)nc1n2C(N)=Nc2ccccc2S1 | 17% (inactive)
COc1cc(NCc2ccc3nc(-c4ccccc4)c(N)nc3c2)cc(OC)c1OC | 3% (inactive)
O=C(OCCC1CCCCC1)c1cc([N+](=O)[O-])cc([N+](=O)[O-])c1 | 71% (active)
O=C1c2ccc3ccccc3c2CCC1[n+]1ccc2ccccc2c1 (centres undefined) | 29% (inactive)
Cc1cc(NC(=S)SCc2ccc(Cl)cc2)c([N+](=O)[O-])cc1C | 92% (active)
N#CC(O)C(Br)(Br)Br (centres undefined) | 18% (inactive)

Structure (SMILES) | growth inhibition
C[CH2][Ge]([CH2]C)[CH2]C.C[CH2][Ge]([Cl])[CH2]C.C[CH2][Ge][CH2]C | 94% (active)
COC1C(=[N+]=[N-])C(=O)NC(=O)N1C1OC(COC(c2ccccc2)(c2ccccc2)c2ccccc2)C(O)C1O (centres undefined) | 14% (inactive)
CC(=O)Oc1ccc(C)c(C(C)C(Cl)(Cl)Cl)c1 (centres undefined) | 13% (inactive)
OC(c1ccccc1)c1cccc(Br)c1 (centres undefined) | 48% (inactive)
CC/C(=C1\C=CC(=O)S1)C(CC)c1ccc(OC(C)=O)cc1 (centres undefined) | 99% (active)
COc1ccc(/C=C2/C(=O)NC3SC=C(c4cccc([N+](=O)[O-])c4)N23)cc1 (centres undefined) | -23% (inactive)
O=C1O/C(=C2\OC(=O)c3ccccc32)c2ccccc21 | 3% (inactive)
Clc1ncccc1-n1cccc1/C=N\N=C/c1cccn1-c1cccnc1Cl | 93% (active)
Clc1nc2cc3nc(Cl)c(Cl)nc3cc2nc1Cl | 23% (inactive)
CC(=O)c1c2c(cc3c1CC1(Cc4cc5c(cc4C1)C(=O)CCC5)C3)CCCC2 (centres undefined) | 30% (inactive)
CCCCOS(=O)(=O)c1ccc(C)cc1 | -15% (inactive)
C[N+]1(c2ccccc2)C=C(c2ccccc2)SC1=S (centres undefined) | 10% (inactive)
COc1ccc(/C=N/N=c2\[nH][nH]/c(=N\N=C\c3ccc(OC)c4ccccc34)c3ccccc23)c2ccccc12 | 28% (inactive)
CCCCCCCCCCCCCCCCN | 97% (active)
CCCCCCCCCCCC[S+](C)C | 26% (inactive)
CP(=O)(c1ccccc1)c1ccccc1 | -12% (inactive)
CCCCCCCCCCCC(=O)OC/C=C/COC(=O)c1ccccc1 | 20% (inactive)
O=C(O)CCC(O)=C1S(=O)(=O)OCCOS1(=O)=O | -30% (inactive)
CCOC(=O)C1SC(=Nc2cccc(Cl)c2C)N=C1C (centres undefined) | 73% (active)
